{"source": "paper PMC4336329", "about": "(PLoS ONE, 2015)", "note": "Hit rate of the full screen: of about 310,000 compounds, about 14,000 (4.5%) showed an effect of 50% or more. Effects have a minus sign here. What follows is part of a selection rich in strong results, with near analogues and random picks from the rest.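 Note: peak tail current of the secondary pulse compared with the same well before compound.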", "data": [{"target": "human ether-à-go-go-related gene (hERG) potassium channel (human, UniProt Q12809)", "sequence (Q12809 whole entry, looked up)": "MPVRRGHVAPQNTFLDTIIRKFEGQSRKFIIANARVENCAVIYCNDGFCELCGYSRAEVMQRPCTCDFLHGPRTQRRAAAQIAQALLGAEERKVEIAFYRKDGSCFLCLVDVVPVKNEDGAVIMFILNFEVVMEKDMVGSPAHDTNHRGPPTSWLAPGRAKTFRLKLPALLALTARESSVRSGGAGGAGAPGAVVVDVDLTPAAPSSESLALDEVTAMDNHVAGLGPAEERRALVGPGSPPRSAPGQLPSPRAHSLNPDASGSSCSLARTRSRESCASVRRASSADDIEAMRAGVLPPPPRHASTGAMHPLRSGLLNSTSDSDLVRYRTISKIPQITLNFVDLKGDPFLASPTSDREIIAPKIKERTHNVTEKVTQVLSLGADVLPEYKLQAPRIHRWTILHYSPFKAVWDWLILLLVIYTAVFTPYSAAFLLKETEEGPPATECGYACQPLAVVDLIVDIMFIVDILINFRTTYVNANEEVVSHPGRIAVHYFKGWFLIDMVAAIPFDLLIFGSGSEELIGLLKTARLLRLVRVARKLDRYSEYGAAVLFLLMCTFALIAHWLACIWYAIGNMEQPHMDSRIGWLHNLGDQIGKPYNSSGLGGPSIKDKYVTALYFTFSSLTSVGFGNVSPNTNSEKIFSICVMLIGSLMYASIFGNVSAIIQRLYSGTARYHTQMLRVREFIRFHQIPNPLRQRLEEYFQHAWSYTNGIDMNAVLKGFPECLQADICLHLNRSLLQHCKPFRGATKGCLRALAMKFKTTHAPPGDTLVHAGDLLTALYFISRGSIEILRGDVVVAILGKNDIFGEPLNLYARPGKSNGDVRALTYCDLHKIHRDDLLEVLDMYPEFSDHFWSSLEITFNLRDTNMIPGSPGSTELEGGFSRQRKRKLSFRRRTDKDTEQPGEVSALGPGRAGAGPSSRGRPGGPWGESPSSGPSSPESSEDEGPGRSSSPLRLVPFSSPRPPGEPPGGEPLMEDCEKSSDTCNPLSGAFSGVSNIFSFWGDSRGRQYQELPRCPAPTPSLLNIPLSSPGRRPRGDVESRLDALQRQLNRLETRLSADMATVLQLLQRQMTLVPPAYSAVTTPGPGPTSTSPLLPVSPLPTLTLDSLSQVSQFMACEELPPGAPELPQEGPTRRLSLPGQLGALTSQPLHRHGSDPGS", "experiment": "primary screen, population patch clamp on CHO cells stably expressing hERG; higher = less effect of the substance", "units": {"hERG current change (%, negative = inhibition) at 10uM": "%"}, "values": [{"smiles": "CCCCn1c(=N)n(CC(O)COc2ccc(C)cc2)c2ccccc21.Cl", "note": "(stereo not shown)", "hERG current change (%, negative = inhibition) at 10uM": -81.8}, {"smiles": "Cc1nn(Cc2ccc(Cl)cc2)c(C)c1NC(=O)CCCn1nc(C)c([N+](=O)[O-])c1C", "hERG current change (%, negative = inhibition) at 10uM": -64.5}, {"smiles": "CN(CCOc1ccccc1)C(=O)c1ccc(F)c(S(=O)(=O)N2CCOCC2)c1", "hERG current change (%, negative = inhibition) at 10uM": -10.8}, {"smiles": "Cc1cc(-c2nc(C)c(-c3nnc(SCC(=O)Nc4ccc(Cl)cc4)n3C)s2)no1", "hERG current change (%, negative = inhibition) at 10uM": 2.4}, {"smiles": "CC1CCN(c2nc(N3CCCCC3)nc(N3CCCCC3)n2)CC1", "hERG current change (%, negative = inhibition) at 10uM": 9.57}, {"smiles": "O=C(c1cc(-c2ccc(Cl)s2)nc2ccccc12)N1CCCC1", "hERG current change (%, negative = inhibition) at 10uM": 4.92}, {"smiles": "O=c1[nH]c(=O)n(CCC2=CCCCC2)c(O)c1C=NCCCn1ccnc1", "hERG current change (%, negative = inhibition) at 10uM": -17.6}, {"smiles": "O=C(O)c1ccc(Oc2ccc(S(=O)(=O)c3ccc(C(=O)O)c(C(=O)O)c3)cc2)cc1", "hERG current change (%, negative = inhibition) at 10uM": 9.42}, {"smiles": "CCN(CC(=O)NCc1cccs1)C(=O)c1ccc(-c2cccc(C(F)(F)F)c2)o1", "hERG current change (%, negative = inhibition) at 10uM": -82.3}, {"smiles": "Cc1c(/C=N\\NC(=O)C2(C)CC2(Cl)Cl)cnn1C", "note": "(stereo not shown)", "hERG current change (%, negative = inhibition) at 10uM": 5.55}, {"smiles": "COc1ccc(Cn2ccnc2)cc1[N+](=O)[O-]", "hERG current change (%, negative = inhibition) at 10uM": -0.186}, {"smiles": "CCN(C(=O)c1ccco1)c1nc(-c2ccc(OC)cc2)cs1", "hERG current change (%, negative = inhibition) at 10uM": 8.13}, {"smiles": "CC1=C(C(=O)Nc2ccccc2)C(c2ccc3c(c2)OCO3)C2=C(CCCC2=O)N1", "note": "(stereo not shown)", "hERG current change (%, negative = inhibition) at 10uM": -14.2}, {"smiles": "Cn1c(=O)c2cn(Cc3ccc(Cl)cc3)cc2n(C)c1=O", "hERG current change (%, negative = inhibition) at 10uM": -1.75}, {"smiles": "Cc1ccc(OCC(=O)NNC(=O)CCc2ccccc2)c(Br)c1", "hERG current change (%, negative = inhibition) at 10uM": 10}, {"smiles": "COCCNC(=O)CSc1nc2ccc(N3CCOCC3)cc2c(=O)n1CCc1ccccc1", "hERG current change (%, negative = inhibition) at 10uM": -55.1}, {"smiles": "CC(=O)c1cccc(NC(=O)N2CC(C)OC(C)C2)c1", "note": "(stereo not shown)", "hERG current change (%, negative = inhibition) at 10uM": 10.4}, {"smiles": "O=C(Nc1ccccc1)OCCOc1ccccc1", "hERG current change (%, negative = inhibition) at 10uM": -17.8}, {"smiles": "CCOCCCNCc1ccc(OCc2ccccc2Cl)cc1", "hERG current change (%, negative = inhibition) at 10uM": -46.9}, {"smiles": "CC(NC(=O)COC(=O)CCNC(=O)c1ccco1)C12CC3CC(CC(C3)C1)C2", "note": "(stereo not shown)", "hERG current change (%, negative = inhibition) at 10uM": 0.656}, {"smiles": "O=C(Cn1nc(Cc2ccncc2)c2ccccc2c1=O)N1CCc2ccccc2C1", "hERG current change (%, negative = inhibition) at 10uM": -44.4}, {"smiles": "CN(CCO)CC(O)CN(c1ccccc1)c1ccccc1.Cl", "note": "(stereo not shown)", "hERG current change (%, negative = inhibition) at 10uM": -52.1}, {"smiles": "CCOc1cccc2sc(Cl)nc12", "hERG current change (%, negative = inhibition) at 10uM": 13.7}, {"smiles": "CCCS(=O)(=O)N1CCN(Cc2ccc(OCc3ccccc3)c(OC)c2)CC1.O=C(O)C(=O)O", "hERG current change (%, negative = inhibition) at 10uM": -43.2}, {"smiles": "CCCn1c(N)c(Sc2ccc([N+](=O)[O-])cc2)c(=O)n(CCC)c1=O", "hERG current change (%, negative = inhibition) at 10uM": -83.8}, {"smiles": "CCOC(=O)C(NCc1ccc2c(c1)OCO2)(NC(=O)CC)C(F)(F)F", "note": "(stereo not shown)", "hERG current change (%, negative = inhibition) at 10uM": 14.3}, {"smiles": "Cc1ccc(C)c(SCC(=O)Nc2nnc(-c3ccccc3)o2)c1", "hERG current change (%, negative = inhibition) at 10uM": 14.1}, {"smiles": "COc1ccc(Cl)c(N2CCN(CCCNC(=O)Nc3ccc(C)cc3)CC2)c1", "hERG current change (%, negative = inhibition) at 10uM": -72.4}, {"smiles": "CCc1c(C)nc2ncnn2c1N1CCC(C(=O)Nc2ccccc2)CC1", "hERG current change (%, negative = inhibition) at 10uM": -44.4}, {"smiles": "COc1ccccc1/C=N/NC(=O)c1cccc(OC(F)(F)C(F)F)c1", "hERG current change (%, negative = inhibition) at 10uM": -9.51}, {"smiles": "CCCCNC(=O)c1cc2c(=O)n3cccc(C)c3nc2n(Cc2ccccc2)c1=N", "hERG current change (%, negative = inhibition) at 10uM": -77.6}, {"smiles": "Cc1cc2c(cc1C)N(Cc1ccccc1)C1=NCCCN12.Cl", "hERG current change (%, negative = inhibition) at 10uM": -72.3}, {"smiles": "O=C(CN1CCC(n2cnc3cc(F)ccc32)CC1)Nc1ccccc1Br", "hERG current change (%, negative = inhibition) at 10uM": -87.8}, {"smiles": "CCN1CCN(Cc2cc(=O)oc3ccc(Cl)cc23)CC1", "hERG current change (%, negative = inhibition) at 10uM": -15}, {"smiles": "COc1ccc(/C(N)=C/C(=O)C(C)(C)C)cc1", "hERG current change (%, negative = inhibition) at 10uM": -5.64}, {"smiles": "COc1cccc(-n2c(SCC(N)=O)nc3c([nH]c4ccccc43)c2=O)c1", "hERG current change (%, negative = inhibition) at 10uM": -0.054}, {"smiles": "CC(C)(C)c1ccc(COC(=O)CNC(=O)CNC(=O)Cc2ccccc2)cc1", "hERG current change (%, negative = inhibition) at 10uM": -6.93}, {"smiles": "CC(=O)N1CCN(C23CC4CC(CC(C4)C2)C3)CC1", "hERG current change (%, negative = inhibition) at 10uM": 12.3}, {"smiles": "CN(C)Cc1c(O)ccc2occ(C(O)c3ccccc3)c12", "note": "(stereo not shown)", "hERG current change (%, negative = inhibition) at 10uM": -2.08}, {"smiles": "O=C(CSc1ncnc2c1cnn2-c1ccc(Cl)cc1)NCc1ccc2c(c1)OCO2", "hERG current change (%, negative = inhibition) at 10uM": 13.7}, {"smiles": "COc1ccc(C(CNC(=O)Cc2ccccc2Cl)N2CCCCC2)cc1", "note": "(stereo not shown)", "hERG current change (%, negative = inhibition) at 10uM": 23}, {"smiles": "COC/C=C/C1=CC2=CC(=O)C(C)(OC(=O)c3cnc4ccccc4n3)C(=O)C2=CN1CCOC", "note": "(stereo not shown)", "hERG current change (%, negative = inhibition) at 10uM": 13.3}, {"smiles": "O=C(c1cccc2ccccc12)N1CCN=C1SCc1ccc([N+](=O)[O-])cc1", "hERG current change (%, negative = inhibition) at 10uM": -10.7}, {"smiles": "COc1ccc(C(=O)C[n+]2cn(C(F)F)c3ccccc32)c(F)c1.[Br-]", "hERG current change (%, negative = inhibition) at 10uM": -4.45}, {"smiles": "CC12CC[C@H]3[C@@H](CCC4(O)C[C@H](O)CCC34/C=N/NC(=O)c3ccccc3Cl)C1(O)CCC2C1=CC(=O)OC1", "note": "(stereo partly shown)", "hERG current change (%, negative = inhibition) at 10uM": 9.69}, {"smiles": "C=CCn1c(SCCN2CCCCC2)nc2c1c(=O)[nH]c(=O)n2C", "hERG current change (%, negative = inhibition) at 10uM": -47.3}]}]}
